An excerpt weighted towards active compounds, which were near 2.8% of everything screened.
DRD3 antagonist = blocks the human D3 dopamine receptor. 2.5% of 360,000 active. D3R cells, DiscoveRx beta-arrestin luminescence, antagonist mode; active compounds read low. P35462. max response, negative = inhibition, %; in the data active = max response below about -50%; inconclusive = no clear call, values can overlap the other calls
Target sequence (P35462 whole entry, looked up): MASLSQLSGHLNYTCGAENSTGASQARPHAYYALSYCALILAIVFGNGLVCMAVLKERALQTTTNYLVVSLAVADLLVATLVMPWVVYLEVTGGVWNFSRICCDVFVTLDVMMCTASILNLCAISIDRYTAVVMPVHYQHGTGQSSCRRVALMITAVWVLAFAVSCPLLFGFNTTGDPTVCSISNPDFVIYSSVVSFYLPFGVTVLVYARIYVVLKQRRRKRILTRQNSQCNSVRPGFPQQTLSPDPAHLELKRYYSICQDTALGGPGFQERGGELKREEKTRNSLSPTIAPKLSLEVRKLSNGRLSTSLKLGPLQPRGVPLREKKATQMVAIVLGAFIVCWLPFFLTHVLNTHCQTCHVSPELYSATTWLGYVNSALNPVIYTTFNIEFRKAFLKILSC
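Cells expressing the human receptor were seeded at 1500 cells/well, incubated overnight at 37 degrees C in 5% CO2, then exposed to library compounds with dopamine controls for 90 minutes at 37 degrees C before luminescent detection.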
LDHA block = blocks human lactate dehydrogenase A; AID 1347041; purified LDHA, NADH/diaphorase-resazurin fluorescence; active compounds read low; 0.15% of 480,000 active; activity change, % (values are at about 110 or 230 µM); P00338; in the data active = activity change below about -30%; inconclusive = mostly about -25% to -30%
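Human LDH5 at 2 nM final in Tris HCl pH 7.4 with 0.06 mM NADH and 0.2 mM pyruvate, reacted 5 minutes at room temperature. Remaining NADH coupled via diaphorase/resazurin; resorufin fluorescence read at 0 and 20 minutes, normalized to enzyme-free and DMSO wells.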
D3 ag = agonists of human D3 dopamine receptor; D3R DiscoveRx beta-arrestin cells, luminescence, 90 min; max activation, %; 0.58% of 410,000 active; AID 652048; in the data active = max activation above about 30%
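Cells at 1500/well, incubated overnight, then treated with pinned compounds (dopamine as control) for 90 min at 37 degrees C. DiscoveRx reagent added for 30 - 60 minutes at room temperature; luminescence read.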
RGS4 inhibitor = blocks human RGS4-accelerated GTP hydrolysis | Transcreener GDP fluorescence polarization, RGS4-accelerated GTP hydrolysis | P49798 | AID 504845 | 0.039% of 390,000 active | Potency, µM (doses to about 114 µM), hits mostly inhibitors; active = well fitted inhibition curve with a large enough effect; inconclusive = small, poorly fitted or top-dose-only effect; inactive = no such curve, though single readings can be large or run the other way; note: nearly all actives have a fitted effect of over 75% in size
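MLSMR compounds (23 nl, pin-transferred) preincubated 10 min at room temperature with a 500nM (2x) first reagent, then RGS4 at 900nM (2x) plus Transcreener GDP mix added; fluorescence polarization (620/688 nm) read before and after 90 min at 30 °C.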
Akt phos inh = blocks phosphorylation of Akt | Neuro2A IGF-stimulated pAkt S473 HTRF, 20 min; active compounds read low | 0.32% of 360,000 active | activity change, % for hits at 50 µM; in the data active = activity change below about -80%; inconclusive = mostly about -51% to -80%
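Neuro2A cells in DMEM with 0.5% FBS, overnight at 37 deg C, given compound at single 50 µM final, then IGF (6 nM final) for 20 min at 37 deg C. Lysed; phospho-Akt Ser473 by HTRF after 24 h, 665/615 ratio.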
PI4K2A inh = blocks human PI4K2A kinase activity; purified PI4K2A, ADP-Glo luminescence, 1 h; active compounds read low; activity change, negative = inhibition, % at 76.9 µM; 0.13% of 420,000 active; AID 1346378; in the data active = activity change below about -50%; inconclusive = mostly about -30% to -49%
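In this quantitative HTS, ADP production by PI4K2A was quantified luminescently after 1 h at ambient temperature; 100 microM adenosine served as plate-quality control.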
Of the large screens only hits and unclear results are named; the others gave an inactive call.

NC(=S)c1cc2ccc(O)cc2oc1=O	DRD3 antagonist -68
O=C(/C(=C/c1ccc(Cl)cc1)c1nc2ccccc2[nH]1)c1ccccc1	DRD3 antagonist -74.8
N/C(=N/OC(=O)c1ccccc1Cl)c1nonc1N	PI4K2A inh -53.5
CN(C)c1cc[n+](CC(=O)Nc2cc(C(F)(F)F)ccc2Cl)cc1	DRD3 antagonist -58.7
O=C(CSc1ncnc2nc[nH]c12)NCCc1c[nH]c2ccc(F)cc12	none (no result: DRD3 antagonist, D3 ag, RGS4 inhibitor, Akt phos inh, PI4K2A inh)
Oc1ccc(N=Cc2ccc(-c3cccs3)s2)cc1	DRD3 antagonist inconclusive, PI4K2A inh -69
CC(=O)Nc1ccc(S(=O)(=O)N2CCCC2C(=O)Nc2ccc3c(c2)OCCO3)cc1 (configuration not stated)	none
N#CC1CCNCC1	none (no result: DRD3 antagonist, D3 ag, RGS4 inhibitor, Akt phos inh, PI4K2A inh)
CCCN(C)c1ccc(/C=N/NC(=S)Nc2ccc(C)cc2)cc1	none (no result: DRD3 antagonist, D3 ag, RGS4 inhibitor, Akt phos inh, PI4K2A inh)
CN(C)c1cc[n+](CC(=O)Nc2ccc(Cl)cc2)cc1	none
COc1ccc(OC)c(NC(=O)NC(c2ccccc2)c2nnc(-c3ccccc3)o2)c1 (configuration not stated)	none (no result: DRD3 antagonist, D3 ag, RGS4 inhibitor, Akt phos inh, PI4K2A inh)
CC(=O)N(c1nc(C)c(C(=O)Nc2ccc3cc[nH]c3c2)s1)C1CCCC1	none (no result: DRD3 antagonist, D3 ag, RGS4 inhibitor, Akt phos inh, PI4K2A inh)
CC(C)c1ccc(S(=O)(=O)N2CCN(C(=O)c3cn[nH]c3-c3ccccc3)CC2)cc1	none (no result: DRD3 antagonist, D3 ag, RGS4 inhibitor, Akt phos inh, PI4K2A inh)
Cc1ccc(/C=C(/C#N)c2nc(-c3ccncc3)cs2)cc1	none (no result: DRD3 antagonist, D3 ag, RGS4 inhibitor, Akt phos inh, PI4K2A inh)
NC(=O)c1ccc(NCCc2cccs2)cc1	DRD3 antagonist -50.2 (no result: RGS4 inhibitor)
COc1ccc2cc3cc(C(=O)NCCN4CCc5ccccc5C4)sc3nc2c1	DRD3 antagonist -93
CCCC(=O)NC(c1ccc(Cl)cc1)c1ccc2cccnc2c1O (configuration not stated)	none
CCCCCCN1CCN(C2CN(Cc3ccc(C)cc3)S(=O)(=O)C2)CC1 (configuration not stated)	none (no result: RGS4 inhibitor)
CNC(=S)Nc1ccc(N2CCN(c3ccc(C(F)(F)F)cn3)CC2)nc1	DRD3 antagonist -52
CC1CC(C)(C)N(C(=O)CN2CCN(C)CC2)c2ccccc21 (configuration not stated)	DRD3 antagonist inconclusive, LDHA block -35
O=C(CN1CCCCCC1)Nc1cc(C(F)(F)F)ccc1Cl	DRD3 antagonist -77.4
COCCNC(=S)N(C)[C@H]1C[C@H]2c3cc(Oc4ccccc4C)ccc3CCN2C(=O)[C@H]1[C@H](C)O	none (no result: RGS4 inhibitor)
COc1ccc(NC(=O)COC(=O)CN2C(=O)c3ccccc3C2=O)cc1	DRD3 antagonist -54
O=C(NC1(C(F)(F)F)C(=O)Nc2c1c(=O)[nH]c(=O)n2-c1ccc(F)cc1)c1ccco1 (configuration not stated)	none (no result: DRD3 antagonist, D3 ag, RGS4 inhibitor, Akt phos inh, PI4K2A inh)
CCNC(=O)C1CCCN(C(=O)c2ccc(OC)c(OC)c2)CC1 (configuration not stated)	D3 ag 79 (no result: RGS4 inhibitor)
CC1(C)Cc2c(sc(NC(=O)c3ccco3)c2C(=O)O)CO1	LDHA block -34.5 (no result: Akt phos inh)
O=[N+]([O-])c1ccc(C(O)CN2CCN(c3ccccc3)CC2)cc1 (configuration not stated)	D3 ag 34
O=C(NC1CCCC1)C(c1ccc(Cl)cc1)N1CCOCC1 (configuration not stated)	none
COC(=O)c1c(NC(=O)C(C)C)sc2c1C(C(=O)OC)CC2 (configuration not stated)	DRD3 antagonist inconclusive
N#CCCNC(=O)COC(=O)c1ccccc1-c1ncc(-c2ccc(F)cc2)o1	none (no result: DRD3 antagonist, D3 ag, RGS4 inhibitor, Akt phos inh, PI4K2A inh)
O=C(c1ccc(Br)o1)N1CCN(C/C=C/c2ccccc2)CC1	DRD3 antagonist -69, Akt phos inh -109%
CCCc1cc(=O)[nH]c(SCc2nc3ccccc3s2)n1	D3 ag 43
O=C(Nc1nc2c(F)cccc2s1)c1ccc([N+](=O)[O-])o1	DRD3 antagonist inconclusive
O=C(Nc1nc2ccccc2[nH]1)c1cccc(Cl)c1	none
O=C(c1cc2ccccc2o1)N1CCN(S(=O)(=O)c2cccs2)CC1	DRD3 antagonist -56
CC1CCN(C(=O)c2[nH]c(C(F)(F)F)nc2-c2ccccc2)CC1	DRD3 antagonist -69 (no result: RGS4 inhibitor)
